Bioassay records: PubChem, National Center for Advancing Translational Sciences (NCATS)
Pol kappa inh = blocks human DNA polymerase kappa activity; Q9UBT6; purified Pol kappa, fluorescent DNA synthesis assay, 10 min; Potency, µM (top dose mostly 107 µM), for the others: at the highest dose activity, negative = inhibition, hits mostly inhibitors; 400,000 compounds, 0.53% hits; further: on the % scale 0 is the no-effect control and ±100 the full control effect
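First, compounds were pin-transferred onto 10 nM Pol kappa. After 15 min at room temperature, substrate was added to 50 nM final. Fluorescence was then measured kinetically at 0 and 10 min.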
WRN helicase inh = WRN helicase (human) inhibition; Q14191; WRN helicase unwinding, fluorescent forked duplex, kinetic; Potency, µM (doses to about 114 µM), inactives show top-dose activity change, negative = inhibition, actives largely listed as inhibitors; 360,000 compounds, 0.46% hits; AID 651768; further: on the % scale 0 is the no-effect control and ±100 the full control effect; nearly all actives have a fitted effect of over 55% in size
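Kinetic fluorescence helicase assay: unwinding of a quenched forked DNA duplex (100 nM final) with 2 mM ATP final raises red fluorescence (525/598 nm). Compounds sat 15 min at room temperature with 20 nM WRN beforehand.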
POLI inh = inhibitors of human DNA polymerase iota; Q9UNA4; Pol iota fluorescent replication assay, 10 min; Potency, µM (titrated, usually from 115 µM), for the others: at the highest dose activity, negative = inhibition, hits mostly inhibitors; 390,000 compounds, 1% hits; AID 588590
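Pol iota at 10 nM preincubated 15 min with compounds at room temperature; reaction started with fluorescent substrate, 50 nM final. Fluorescence read kinetically at 0 and 10 min; buffer-only wells as negative control.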
Pol beta inh = DNA polymerase beta (human) inhibition | Potency, µM (titrated, usually from 114 µM), without a hit: at the top dose activity change, negative = inhibition, hits mostly inhibitors | Pol beta primer extension/strand displacement, fluorescence kinetic | 340,000 compounds, 1.3% hits | P06746; further: on the % scale 0 is the no-effect control and ±100 the full control effect
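Pol beta (10 nM) and compounds were preincubated 15 min at room temperature, then 50 nM substrate (final) started primer extension/strand displacement. Reads were taken at 0 and 10 min; concentration-response data were fitted to a four-parameter Hill equation.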
Pol eta inh = DNA polymerase eta (human) inhibition. recombinant Pol eta, fluorescent DNA replication assay. Potency, µM (highest dose often 114 µM), without a hit: at the highest dose activity change, negative = inhibition, actives largely listed as inhibitors. Q9Y253. 390,000 compounds, 1.2% hits. AID 588591; further: on the % scale 0 is the no-effect control and ±100 the full control effect
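Pol eta at 10 nM preincubated with compounds 15 min at room temperature; reaction started with fluorescent substrate (50 nM final) and read kinetically at 0 and 10 min.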
FEN1 inh = inhibitors of human flap endonuclease 1. AID 588795. Recombinant FEN1 flap cleavage, fluorescence, 15 min. Potency, µM (highest dose often 114 µM), for inactives: at the highest dose activity change, negative = inhibition, actives largely listed as inhibitors. 390,000 compounds, 0.35% hits; further: on the % scale 0 is the no-effect control and ±100 the full control effect; nearly all actives have a fitted effect of over 65% in size
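Steps: FEN1 (10 nM) dispensed; compound added by pin tool; 15 min at room temperature; substrate added to 50 nM final; reads at 0 min and 15 min; data normalized and fitted (four-parameter Hill).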
* hit, by the source's call; [ ] = another dose, or the depositor's remark. This is a sample that favours compounds with a hit; in the whole collection about 2.4% have one here. The call rests on the fitted dose curve; in most records, active means well fitted curve in the direction sought with a large enough effect; inconclusive means small, poorly fitted or top-dose-only effect, or another doubt; inactive means no such curve, though single readings can be large; an effect the other way counts as inactive or inconclusive. Potency means the concentration at half of the fitted maximal effect.

For O=C(COC(=O)c1c2c(nc3ccccc13)CCCC2)c1cccs1 the results were Pol kappa inh -4.2%, WRN helicase inh -18.0%, POLI inh -13.8%, Pol beta inh 17.8%, Pol eta inh -5.4% and FEN1 inh -19.7%.
Screening O=C(NCc1ccco1)c1cc2nc(-c3ccc4c(c3)OCO4)cc(C(F)(F)F)n2n1 returned Pol kappa inh -29.7%, WRN helicase inh -13.9%, POLI inh -4.5%, Pol beta inh 79.4µM*, Pol eta inh 7.1% and FEN1 inh -3.6%.
`CCOc1cccc(-c2nn3c(-c4ccco4)nnc3s2)c1` gave Pol kappa inh 5.4%, WRN helicase inh -4.3%, POLI inh 22.1%, Pol beta inh 7.3%, Pol eta inh 20µM* and FEN1 inh -10.9%.
`O=S1(=O)CCO[C@H]2CCCC[C@@H]2N1Cc1ccccc1Br` gave Pol kappa inh -9.4%, POLI inh 9.0% and FEN1 inh -21.1%.
`Cc1cccc(-c2nnc(SCc3cc(=O)c4cccc(Cl)c4[nH]3)n2C)c1` gave Pol kappa inh -11.0%[60.1 µM], POLI inh 9.6%, Pol beta inh 1.1%, Pol eta inh -9.6% and FEN1 inh 15.5%.
For COC(=O)c1cc2c([nH]c1=O)CC(c1ccccc1)CC2=O (stereo not given) the results were Pol kappa inh 5.7%, POLI inh 10.2% and FEN1 inh -15.3%.
C=CCn1c(O)c(CN2CCCCC2)c(C)c(C#N)c1=O was read as Pol kappa inh -9.7%, WRN helicase inh -3.5%, POLI inh 28.2µM*, Pol beta inh 10.3%, Pol eta inh -19.6% and FEN1 inh -23.1%.
Screening CC(C)(C)n1ncc2c(=O)n(Cc3ccc(-c4ccccc4C#N)cc3)cnc21 returned Pol kappa inh 13.0%, POLI inh 20.2% and FEN1 inh 0.2%.
Cc1cc(C(=O)COc2cccc3cccnc23)c(C)n1C was read as Pol kappa inh -11.6%, WRN helicase inh 6.4%, POLI inh 8.1%, Pol beta inh 11.2µM*, Pol eta inh inconclusive and FEN1 inh -8.1%.
For Cc1ccc(NC(=O)CSc2nc(-c3cccs3)nc3cc(=O)[nH]n23)cc1 the results were Pol kappa inh -34.0%, POLI inh inconclusive, Pol beta inh 31.6µM*, Pol eta inh 79.4µM* and FEN1 inh -13.5%.
For O/N=C(/CI)c1ccc2ccccc2c1 the results were Pol kappa inh 2.4%, POLI inh -14.0% and FEN1 inh inconclusive.
C=CCNC(=O)c1ccc(C2SCC(=O)N2Cc2ccco2)cc1 (stereo not given) was read as Pol kappa inh inconclusive, WRN helicase inh -39.5%, POLI inh 44.7µM*, Pol beta inh inconclusive, Pol eta inh inconclusive and FEN1 inh 12.7%.
For O=C(O)/C(=C\c1ccc(Br)cc1)c1ccc(S(=O)(=O)N2CCCCC2)s1 the results were Pol kappa inh -9.8%, WRN helicase inh -32.1%, POLI inh inconclusive, Pol beta inh 28.2µM*, Pol eta inh inconclusive and FEN1 inh -8.5%.
O=C(Nc1ccc2c(c1)OCO2)c1cc2ncc(Br)cn2n1 was read as Pol kappa inh -41.1%, WRN helicase inh inconclusive, POLI inh inconclusive, Pol beta inh 28.2µM*, Pol eta inh 3.55µM* and FEN1 inh -15.1%.
`CC1=CC(O)=NS(=O)(=O)O1` gave Pol kappa inh 16.6%, POLI inh 16.0% and FEN1 inh 3.4%.
Cc1ccc(S(=O)(=O)N2CCCCC2)cc1C(=O)Nc1ncn[nH]1 was read as Pol beta inh 25.1µM*.
`O=C1Cc2cc(S(=O)(=O)N3CCNCC3)ccc2N1` gave Pol kappa inh -0.9%, WRN helicase inh 3.5%[11.6 µM], POLI inh 31.6µM*, Pol eta inh inconclusive and FEN1 inh -0.1%.
Screening COc1ccccc1NC(=O)c1nc(SCc2ccccc2F)ncc1Cl returned Pol kappa inh -18.5%, POLI inh -11.1% and FEN1 inh 1.9%.
O=C(O)/C(=C\c1ccc(C(F)(F)F)cc1)c1ccc(S(=O)(=O)N2CCCC2)s1 was read as Pol kappa inh -13.7%, WRN helicase inh -2.2%, POLI inh -5.2%, Pol eta inh -1.5% and FEN1 inh 1.1%.
`CCOc1ccc(C2C3=C(CCCC3=O)Nc3ccc4ncccc4c32)cc1` (stereo not given) gave Pol kappa inh -25.7%, WRN helicase inh -11.3%, POLI inh 4.6%, Pol beta inh -1.7%, Pol eta inh -7.9% and FEN1 inh 0.4%.
`CC(=O)Nc1cccc(NC(=O)Nc2cccc(Cl)c2C)c1` gave Pol kappa inh -23.5%, WRN helicase inh -5.8%, POLI inh 10.4%, Pol beta inh 44.7µM*, Pol eta inh -8.9% and FEN1 inh -17.0%.
Screening O=C(CCc1ccc(O)cc1)c1c(O)cc(O)cc1O[C@H]1OC(CO)C(O)C(O)C1O (stereo not given in full) returned Pol kappa inh -11.8%[60.1 µM].
For CN1C(=O)C(C)(C)c2cc(S(=O)(=O)N3CCN(c4ccccc4F)CC3)ccc21 the results were Pol kappa inh -4.0%, WRN helicase inh -6.7%, POLI inh 13.7%, Pol beta inh -1.2%, Pol eta inh -0.1% and FEN1 inh -4.4%.
Screening O=C(NCCO)Nc1ccc2nc(-c3ccco3)c(-c3ccco3)nc2c1 returned Pol beta inh 4.47µM*.
For C/C=C(/C)C(=O)Nc1cccc(C2=NOC3(C2)C[C@H](C(N)=O)N(C(=O)c2ccc(Cl)cc2)C3)c1 (stereo not given in full) the results were Pol kappa inh 5.3%, WRN helicase inh -5.7%, POLI inh 41.2%, Pol beta inh -4.0%, Pol eta inh -13.5% and FEN1 inh 18.1%.
`Cc1cc(C(=O)COc2ccccc2C(N)=O)c(C)n1C` gave Pol kappa inh -5.8%, WRN helicase inh 5.7%, POLI inh 182.3%, Pol beta inh 3.7%, Pol eta inh -10.7% and FEN1 inh 0.5%.
`COc1ccc(CCNC(=O)c2ccc3c(c2)N(Cc2ccc(F)cc2)C(=O)CS3)cc1OC` gave Pol kappa inh -1.3%[60.1 µM], POLI inh -4.6%, Pol beta inh -0.3%, Pol eta inh -16.5% and FEN1 inh -4.8%.
`O=S(=O)(NC1=NCCCCC1)c1ccc2sc(NS(=O)(=O)c3ccc4ccccc4c3)nc2c1` gave Pol kappa inh -20.3%, WRN helicase inh 2.6%, POLI inh 11.2µM*, Pol beta inh 1.3%, Pol eta inh inconclusive and FEN1 inh -6.4%.
